Measurements from PubChem BioAssay AID485360 (National Center for Advancing Translational Sciences (NCATS), 2010).
The campaign covered roughly 230,000 compounds. About 1,500 (0.65%) were called active. Roughly 3% stayed inconclusive and do not appear here. The call rests on the fitted dose curve; in most records, active means well fitted inhibition curve with a large enough effect; inconclusive means small, poorly fitted or top-dose-only effect; inactive means no such curve, though single readings can be large or run the other way. Shown is part of a subset that was picked to be rich in actives.

The compounds below were run against Lethal(3)malignant brain tumor-like protein 1 (Homo sapiens) (UniProt Q9Y468) (assay: qHTS Assay for the Inhibitors of L3MBTL1). Settings: AlphaScreen L3MBTL1–H3K9me1 peptide binding; series mostly up to 57.1 µM; activity, negative = inhibition: at the top concentration.
From the text: The histone code is comprised of many post-translational modifications that occur mainly in histone tail peptides. The identity and location of these marks are read by a variety of histone binding proteins that are emerging as important regulators of cellular differentiation and development and are increasingly being implicated in numerous disease states. Small molecule probes that disrupt the interaction between histone binding proteins and chromatin would enable a systematic chemical biology study of proteins that read the histone code and could potentially reveal new targets for drug discovery. However, no such small molecules are known. This dearth of quality molecular probes can largely be attributed to the novelty of the target class and the lack of screening assays. This proposal details the development of the first high-throughput screening assay for the discovery of inhibitors of methyl-lysine binding proteins and how it can be be used to initiate a full-scale discovery effort for antagonists of histone binding proteins. Specifically, this work focuses on an AlphaScreen(tm)-based HTS assay for Malignant Brain Tumor (MBT) domain-containing proteins, which bind to the lower methylation states of lysine residues present in histone tail peptides.
To each well, 2 uL of L3MBTL1 protein (final 50 nM) and 1 uL biotinylated histone peptide monomethylated at Lys9 [b-AHA-H3(1-15)K9me1] (final 75 nM) was added using a nanoliter dispenser. Formation of a protein-peptide complex proceeded at room temperature for 30 min. A Kalypsys pin-tool was employed to transfer 23 nL of library compound solution in DMSO to each well. Cefsulodin, found in a pilot screen of the LOPAC library to be a weak inhibitor of L3MBTL1 binding, was used as an intraplate control with a 16-point titration in duplicate. Following a 30 min incubation of the protein-peptide complex with compounds at room temperature, a mixture of 40 ug/mL each streptavidin-coated donor and nickel chelate acceptor AlphaScreen beads (final 10 ug/mL) was added in a 1 uL dispense for a final volume of 4 uL. Plates were incubated, protected from the light for 30 min at room temperature. Microplates were then be read on an EnVision multilabel plate reader using the 1,536 plate HTS AlphaScreen aperture (excitation time 80 ms, measurement time 240 ms).
Further: nearly all actives have a fitted effect of over 60% in size.
On the % scale 0 is the no-effect control and ±100 the full control effect; potency means the concentration at half of the fitted maximal effect.

Lethal(3)malignant brain tumor-like protein 1 (Homo sapiens), sequence (Q9Y468 whole entry, looked up): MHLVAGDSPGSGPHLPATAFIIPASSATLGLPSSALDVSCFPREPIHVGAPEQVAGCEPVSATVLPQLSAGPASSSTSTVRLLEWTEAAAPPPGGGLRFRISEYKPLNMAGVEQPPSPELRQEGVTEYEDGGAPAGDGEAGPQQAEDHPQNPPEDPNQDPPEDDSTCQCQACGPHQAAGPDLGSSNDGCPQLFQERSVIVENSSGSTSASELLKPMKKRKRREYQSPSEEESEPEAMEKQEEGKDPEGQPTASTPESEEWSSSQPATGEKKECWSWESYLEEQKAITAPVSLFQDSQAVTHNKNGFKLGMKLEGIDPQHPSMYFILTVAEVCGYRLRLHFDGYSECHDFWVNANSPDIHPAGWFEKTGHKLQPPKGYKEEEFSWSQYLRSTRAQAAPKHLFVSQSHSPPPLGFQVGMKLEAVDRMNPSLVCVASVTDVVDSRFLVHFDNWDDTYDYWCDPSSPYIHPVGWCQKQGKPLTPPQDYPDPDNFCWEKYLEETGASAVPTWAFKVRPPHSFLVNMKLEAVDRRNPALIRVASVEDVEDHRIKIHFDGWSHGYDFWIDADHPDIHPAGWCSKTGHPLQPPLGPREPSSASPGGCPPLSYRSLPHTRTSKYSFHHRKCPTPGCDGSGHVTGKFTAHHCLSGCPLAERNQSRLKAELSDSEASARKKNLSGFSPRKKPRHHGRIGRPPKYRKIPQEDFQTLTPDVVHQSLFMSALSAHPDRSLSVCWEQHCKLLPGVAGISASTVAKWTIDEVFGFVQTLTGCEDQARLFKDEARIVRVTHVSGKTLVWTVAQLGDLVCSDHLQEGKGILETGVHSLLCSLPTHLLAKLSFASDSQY

Compound	Potency	activity, negative = inhibition
COC(=O)C1=C(c2ccc(F)cc2F)C[C@@H]2CC[C@H]1N2C(=O)NC1CC1	–	6.1% (inactive)
COCCNC(=O)CN1C2CCC1CC(O)(c1cccnc1)C2 (stereo not given)	–	-0.317% (inactive)
Cc1c(C(=O)O)cccc1-n1c(C)cc(/C=C2\C(=O)NC(=O)N(c3ccc4c(c3)OCO4)C2=O)c1C	14.1 µM (active)	–
Cc1cccc(N2C(=O)NC(=O)/C(=C\c3cnn(-c4ccccc4)c3)C2=O)c1	–	-3.83% (inactive)
O=C(OCC1O[C@@H](OC(=O)c2cc(O)c(O)c(O)c2)[C@@H](OC(=O)c2cc(O)c(O)c(O)c2)[C@@H](OC(=O)c2cc(O)c(O)c(O)c2)[C@@H]1OC(=O)c1cc(O)c(O)c(O)c1)c1cc(O)c(O)c(O)c1 (stereo not given in full)	0.178 µM (active)	–
Cc1ccccc1N1C(=O)NC(=O)/C(=C\c2cc(C)n(C)c2C)C1=O	–	-4.84% (inactive)
Cc1ccc(-n2c(C)cc(/C=C3\C(=O)NC(=O)N(C)C3=O)c2C)cc1C	–	-20.4% (inactive)
COC(=O)C1=C(c2ccc(Cl)c(C(F)(F)F)c2)C[C@@H]2CC[C@H]1N2C(=O)NC1CC1	–	0.885% (inactive)
COc1cccc(N2C(=O)NC(=O)/C(=C\c3ccc([N+](=O)[O-])s3)C2=O)c1	20 µM (active)	–
CN(C)CCN(CC1CCCN(Cc2ccccc2F)C1)C(=O)Cc1ccc(F)c(F)c1 (stereo not given)	–	-3.82% (inactive)
COC(=O)C1=C(c2ccc(F)cc2OCc2ccccc2)C[C@@H]2CC[C@H]1N2C(=O)NCc1ccc(OC)c(OC)c1	–	-18.1% (inactive)
CCN(CC)c1ccc([N+](=O)[O-])c2cccnc12	10 µM (active)	–
CCN(CC)C(=O)Oc1ccc(NC(=O)N2CCOCC2)cc1	–	-2.49% (inactive)
COc1ccc(-c2nn(CCC#N)cc2C(=O)Nc2ccc(C(C)=O)cc2)cc1	–	-7.02% (inactive)
COC(=O)[C@@H]1C(OC(=O)c2ccccc2)CC2CCC1N2C (stereo not given in full)	–	-1.9% (inactive)
O=C(c1ccccc1[N+](=O)[O-])N1CCC2(CC1)OCCO2	–	4.07% (inactive)
C[C@]12CCC3C(CC[C@H]4C[C@@H](O)CC[C@]34C)C1C[C@@H](O)[C@H]2O (stereo not given in full)	–	2.44% (inactive)
COC(=O)C1=C(c2ccc(C(C)=O)cc2)C[C@@H]2CC[C@H]1N2C(=O)NCCNC(C)=O	–	3.36% (inactive)
O=C1NC(=O)N(c2ccccc2)C(=O)/C1=C/c1ccc([N+](=O)[O-])s1	17.8 µM (active)	–
O=c1[nH]c(O)c(C=Nc2cc(F)cc(F)c2)c(=O)[nH]1	–	2.62% (inactive)
Oc1ccc2c3c1OC1[C@H](O)CC[C@@]4(O)[C@@H](C2)N(CC2CC2)CC[C@]314 (stereo not given in full)	inactive	–
CN(C)C(=O)Oc1ccc(NC(=O)N2CCOCC2)cc1	–	7.02% (inactive)
O=C(NC(=S)N1C[C@H]2C[C@H](C1)c1cccc(=O)n1C2)c1ccc(F)cc1	–	4.52% (inactive)
Cc1ccnc(-n2c(C)cc(/C=C3\C(=O)NC(=S)N(C)C3=O)c2C)c1	–	-11.1% (inactive)
Cc1nc2ccccc2c(=O)n1-c1ccc(Cl)cc1Cl	–	4.09% (inactive)
Cn1cc(C(=O)OCC(=O)N2CCCC2)c2ccccc21	–	6.7% (inactive)
Cc1c(Oc2cc(NN3CCCCC3)c([N+](=O)[O-])cc2[N+](=O)[O-])cccc1[N+](=O)[O-]	–	33% (inactive)
Cc1cc(/C=C2/C(=O)NC(=O)N(Cc3ccco3)C2=O)c(C)n1-c1ccc(C(=O)O)cc1	15.8 µM (active)	–
COC(=O)C1=C(c2ccc3ccccc3c2)C[C@@H]2CC[C@H]1N2C(=O)NCCO	–	11.1% (inactive)
O=C1NC(=O)N(c2ccc(F)cc2)C(=O)/C1=C/c1ccc2c(c1)CCCN2Cc1ccccc1	–	-2.39% (inactive)
